# Experimental data reported in the supplement of paper PMC4466140.
# B1: unnamed (peptide)
# chain: RKQRSIPLSPIVPES
# Biological target: AgAbp1
# Assay: SPOT peptide array binding signal intensity (averaged, normalized) (arbitrary units (background-subtracted, floor 0; scale differs between SH3 domains)); higher = stronger binding of the SH3 domain to the peptide
# Procedure, shortened: (§1)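 GST-SH3 fusions from four yeast species, purified on glutathione Sepharose, were incubated at 10 μg/ml overnight at 4°C on membranes of synthetic 15-mer peptides in which cysteines were replaced with serines. Binding signal is the normalized, background-subtracted spot intensity averaged over replicates, in domain-specific arbitrary units.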
row,Binder,SPOT peptide array binding signal intensity
1,B1,7

# Biological target: AgBbc1
# Assay: as above
# Procedure, shortened: as §1
row,Binder,SPOT peptide array binding signal intensity
1,B1,17

# Biological target: AgBem1-D1
# Assay: as above
# Procedure, shortened: as §1
row,Binder,SPOT peptide array binding signal intensity
1,B1,77

# Biological target: AgBzz1-D1
# Assay: as above
# Procedure, shortened: as §1
row,Binder,SPOT peptide array binding signal intensity
1,B1,15.5

# Biological target: AgBzz1-D2
# Assay: as above
# Procedure, shortened: as §1
row,Binder,SPOT peptide array binding signal intensity
1,B1,32

# Biological target: AgCyk3
# Assay: as above
# Procedure, shortened: as §1
row,Binder,SPOT peptide array binding signal intensity
1,B1,2

# Biological target: AgFus1
# Assay: as above
# Procedure, shortened: as §1
row,Binder,SPOT peptide array binding signal intensity
1,B1,104

# Biological target: AgHof1
# Assay: as above
# Procedure, shortened: as §1
row,Binder,SPOT peptide array binding signal intensity
1,B1,35.5

# Biological target: AgHse1
# Assay: as above
# Procedure, shortened: as §1
row,Binder,SPOT peptide array binding signal intensity
1,B1,375

# Biological target: AgLsb1
# Assay: as above
# Procedure, shortened: as §1
row,Binder,SPOT peptide array binding signal intensity
1,B1,1.5

# Biological target: AgLsb4
# Assay: as above
# Procedure, shortened: as §1
row,Binder,SPOT peptide array binding signal intensity
1,B1,45.5

# Biological target: AgMyo5
# Assay: as above
# Procedure, shortened: as §1
row,Binder,SPOT peptide array binding signal intensity
1,B1,0.25

# Biological target: AgNbp2
# Assay: as above
# Procedure, shortened: as §1
row,Binder,SPOT peptide array binding signal intensity
1,B1,59

# Biological target: AgRvs167
# Assay: as above
# Procedure, shortened: as §1
row,Binder,SPOT peptide array binding signal intensity
1,B1,3.33

# Biological target: AgSho1
# Assay: as above
# Procedure, shortened: as §1
row,Binder,SPOT peptide array binding signal intensity
1,B1,13

# Biological target: AgSla1-D1-D2
# Assay: as above
# Procedure, shortened: as §1
row,Binder,SPOT peptide array binding signal intensity
1,B1,≤ 0

# Biological target: AgSla1-D3
# Assay: as above
# Procedure, shortened: as §1
row,Binder,SPOT peptide array binding signal intensity
1,B1,3

# Biological target: CaAbp1-D1
# Assay: as above
# Procedure, shortened: as §1
row,Binder,SPOT peptide array binding signal intensity
1,B1,236

# Biological target: CaAbp1-D2
# Assay: as above
# Procedure, shortened: as §1
row,Binder,SPOT peptide array binding signal intensity
1,B1,98.5

# Biological target: CaBbc1
# Assay: as above
# Procedure, shortened: as §1
row,Binder,SPOT peptide array binding signal intensity
1,B1,175

# Biological target: CaBem1-D1
# Assay: as above
# Procedure, shortened: as §1
row,Binder,SPOT peptide array binding signal intensity
1,B1,13

# Biological target: CaBzz1-D1
# Assay: as above
# Procedure, shortened: as §1
row,Binder,SPOT peptide array binding signal intensity
1,B1,58

# Biological target: CaBzz1-D2
# Assay: as above
# Procedure, shortened: as §1
row,Binder,SPOT peptide array binding signal intensity
1,B1,136

# Biological target: CaCyk3
# Assay: as above
# Procedure, shortened: as §1
row,Binder,SPOT peptide array binding signal intensity
1,B1,48

# Biological target: CaFus1
# Assay: as above
# Procedure, shortened: as §1
row,Binder,SPOT peptide array binding signal intensity
1,B1,368

# Biological target: CaHof1
# Assay: as above
# Procedure, shortened: as §1
row,Binder,SPOT peptide array binding signal intensity
1,B1,0.25

# Biological target: CaHse1
# Assay: as above
# Procedure, shortened: as §1
row,Binder,SPOT peptide array binding signal intensity
1,B1,12.2

# Biological target: CaLsb1
# Assay: as above
# Procedure, shortened: as §1
row,Binder,SPOT peptide array binding signal intensity
1,B1,0.5

# Biological target: CaLsb4
# Assay: as above
# Procedure, shortened: as §1
row,Binder,SPOT peptide array binding signal intensity
1,B1,64

# Biological target: CaMyo5
# Assay: as above
# Procedure, shortened: as §1
row,Binder,SPOT peptide array binding signal intensity
1,B1,3.5

# Biological target: CaNbp2
# Assay: as above
# Procedure, shortened: as §1
row,Binder,SPOT peptide array binding signal intensity
1,B1,297

# Biological target: CaRvs167
# Assay: as above
# Procedure, shortened: as §1
row,Binder,SPOT peptide array binding signal intensity
1,B1,5.17

# Biological target: CaRvs167-3
# Assay: as above
# Procedure, shortened: as §1
row,Binder,SPOT peptide array binding signal intensity
1,B1,1.25

# Biological target: CaSho1
# Assay: as above
# Procedure, shortened: as §1
row,Binder,SPOT peptide array binding signal intensity
1,B1,83

# Biological target: CaSla1-D1-D2
# Assay: as above
# Procedure, shortened: as §1
row,Binder,SPOT peptide array binding signal intensity
1,B1,15

# Biological target: CaSla1-D3
# Assay: as above
# Procedure, shortened: as §1
row,Binder,SPOT peptide array binding signal intensity
1,B1,≤ 0

# Biological target: ScAbp1
# Assay: as above
# Procedure, shortened: as §1
row,Binder,SPOT peptide array binding signal intensity
1,B1,11

# Biological target: ScBbc1
# Assay: as above
# Procedure, shortened: as §1
row,Binder,SPOT peptide array binding signal intensity
1,B1,20.2

# Biological target: ScBem1-D1
# Assay: as above
# Procedure, shortened: as §1
row,Binder,SPOT peptide array binding signal intensity
1,B1,7

# Biological target: ScBzz1-D1
# Assay: as above
# Procedure, shortened: as §1
row,Binder,SPOT peptide array binding signal intensity
1,B1,25.5

# Biological target: ScBzz1-D2
# Assay: as above
# Procedure, shortened: as §1
row,Binder,SPOT peptide array binding signal intensity
1,B1,12.5

# Biological target: ScCyk3
# Assay: as above
# Procedure, shortened: as §1
row,Binder,SPOT peptide array binding signal intensity
1,B1,37

# Biological target: ScFus1
# Assay: as above
# Procedure, shortened: as §1
row,Binder,SPOT peptide array binding signal intensity
1,B1,98

# Biological target: ScHof1
# Assay: as above
# Procedure, shortened: as §1
row,Binder,SPOT peptide array binding signal intensity
1,B1,0.5

# Biological target: ScHse1
# Assay: as above
# Procedure, shortened: as §1
row,Binder,SPOT peptide array binding signal intensity
1,B1,679

# Biological target: ScLsb1
# Assay: as above
# Procedure, shortened: as §1
row,Binder,SPOT peptide array binding signal intensity
1,B1,1.75

# Biological target: ScLsb2
# Assay: as above
# Procedure, shortened: as §1
row,Binder,SPOT peptide array binding signal intensity
1,B1,2

# Biological target: ScLsb3
# Assay: as above
# Procedure, shortened: as §1
row,Binder,SPOT peptide array binding signal intensity
1,B1,243

# Biological target: ScLsb4
# Assay: as above
# Procedure, shortened: as §1
row,Binder,SPOT peptide array binding signal intensity
1,B1,9

# Biological target: ScMyo3
# Assay: as above
# Procedure, shortened: as §1
row,Binder,SPOT peptide array binding signal intensity
1,B1,7

# Biological target: ScMyo5
# Assay: as above
# Procedure, shortened: as §1
row,Binder,SPOT peptide array binding signal intensity
1,B1,6.25

# Biological target: ScNbp2
# Assay: as above
# Procedure, shortened: as §1
row,Binder,SPOT peptide array binding signal intensity
1,B1,142

# Biological target: ScPex13
# Assay: as above
# Procedure, shortened: as §1
row,Binder,SPOT peptide array binding signal intensity
1,B1,4.5

# Biological target: ScRvs167
# Assay: as above
# Procedure, shortened: as §1
row,Binder,SPOT peptide array binding signal intensity
1,B1,39.7

# Biological target: ScSho1
# Assay: as above
# Procedure, shortened: as §1
row,Binder,SPOT peptide array binding signal intensity
1,B1,284

# Biological target: ScSla1-D1-D2
# Assay: as above
# Procedure, shortened: as §1
row,Binder,SPOT peptide array binding signal intensity
1,B1,193

# Biological target: ScSla1-D3
# Assay: as above
# Procedure, shortened: as §1
row,Binder,SPOT peptide array binding signal intensity
1,B1,57.2

# Biological target: SpAbp1-D1
# Assay: as above
# Procedure, shortened: as §1
row,Binder,SPOT peptide array binding signal intensity
1,B1,85

# Biological target: SpBbc1
# Assay: as above
# Procedure, shortened: as §1
row,Binder,SPOT peptide array binding signal intensity
1,B1,0.25

# Biological target: SpBzz1-D1
# Assay: as above
# Procedure, shortened: as §1
row,Binder,SPOT peptide array binding signal intensity
1,B1,171
